Test results published in PubChem BioAssay (EPA / NIEHS).
Several values for one entry are separate records, joined by “and”; a condition that tells them apart may be missing. Identical values can stand only once. Where a structure was tested more than once in an assay, its records may differ in their call. Activity calls are given as the source filed them. Rule for the calls: active = hit-call score of the fitted dose curve at least 0.9, where 1 is the maximum; inactive = score below 0.9.

System: not listed separately
Assay: ATG_RORE_CIS: Attagene CIS-FACTORIAL HepG2 Assay for human RAR-related Orphan Receptor Element (RORE) (AID 2282959)
Conditions: HepG2 Attagene cis-factorial RORE reporter, mRNA; actives raise or lower the signal
In short: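 Endogenous factor activity at a cis response element is read as reporter transcript levels in HepG2 cells, 24 h post-dose. Transcripts are quantified by RT-PCR with capillary electrophoresis, and data fitted in both directions against DMSO.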

SMILES	outcome	AC50
c1ccc2c(c1)CCC2	inactive	–
CC(C)(C)c1ccc(O)c(O)c1	inactive	45.8 µM (active) and 27.9 µM (active) and 54.2 µM (active)
CN(Cc1cnc2nc(N)nc(N)c2n1)c1ccc(C(=O)N[C@@H](CCC(=O)O)C(=O)O)cc1	inactive	–
CCCCCCCCCCCC(=O)NCCCN(C)C	–	21.3 µM (active)
O=C1c2ccc(O)c(O)c2C(=O)c2c(O)ccc(O)c21	inactive	–
Cc1ccc(C(=O)c2ccccc2)cc1	inactive	–
Nc1ccc(O)c(C(=O)O)c1	inactive	–
CCCCc1oc2ccccc2c1C(=O)c1cc(I)c(OCCN(CC)CC)c(I)c1	inactive	–
O=C(O)C(F)(F)OC(F)(F)C(F)(F)OC(F)(F)C(F)(F)OC(F)(F)C(F)(F)C(F)(F)C(F)(F)F	–	45.4 µM (active) and 21.6 µM (active)
CC[N+](CC)(CC)Cc1ccccc1	inactive	–
O=C1Cc2ccccc2N1c1c(Cl)cccc1Cl	inactive	–
CCCCC(CC)C(=O)OCCOCCOCCOCCOC(=O)C(CC)CCCC (configuration not stated)	inactive	–
CN(C)CCOC(c1ccccc1)c1ccccc1	inactive	–
C[C@]12CC[C@@H]3c4ccc(O)cc4CC[C@H]3[C@@H]1CC[C@@H]2OC(=O)CCC1CCCC1	inactive	–
FC(OC(F)(F)C(F)(F)C(F)(F)F)C(F)(F)F (configuration not stated)	inactive	–
COCN(COC)c1nc(N(COC)COC)nc(N(COC)COC)n1	inactive	–
CC=O	inactive	–

SMILES	outcome	AC50
CCCCCCCCCCCCCCC	inactive	–
Cc1ccccc1C(OCCN(C)C)c1ccccc1 (configuration not stated)	inactive	–
CC(=O)Nc1ccc(O)cc1	inactive	–
CC(C)CCOCCC(C)C	inactive	–
CCc1ccccc1O	inactive	–
O=P(O)(O)CCC(F)(F)C(F)(F)C(F)(F)C(F)(F)C(F)(F)C(F)(F)F	inactive	–
Nc1ccn([C@@H]2O[C@H](CO)[C@@H](O)C2O)c(=O)n1 (some centres not stated)	inactive	–
O=C(CCCN1CCC(O)(c2ccc(Cl)cc2)CC1)c1ccc(F)cc1	–	52.4 µM (active)
CC1=NN(c2ccccc2)C(=O)C1	inactive	–
O=S(=O)(c1ccc(OCc2ccccc2)cc1)c1ccccc1O	inactive	–
CC(C)C=O	inactive	–
Cc1cc(Cc2cc(C)cc(C(C)(C)C)c2O)c(O)c(C(C)(C)C)c1	inactive	–
Cc1ccc(N=Nc2c(O)ccc3ccccc23)c(C)c1	inactive	–
O=C1OC(=O)c2cc(-c3ccc4c(c3)C(=O)OC4=O)ccc21	inactive	–
O=C1c2ccccc2C(=O)c2c(O)c(O)cc(O)c21	inactive	–
CCC(=O)O	inactive	–

System: not listed separately
Assay: ATG_Sox_CIS: Attagene CIS-FACTORIAL HepG2 Assay for human SRY-box transcription factor (SOX) (AID 2282960)
Conditions: HepG2 Attagene cis-factorial SOX reporter, mRNA; actives raise or lower the signal
In short: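 Measures mRNA induction of a SOX1-associated reporter in HepG2 after 24 h dosing. Fluorescently labelled RT-PCR fragments are separated by capillary electrophoresis, and gain or loss relative to DMSO control is fitted.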

SMILES	outcome	AC50
c1ccc2c(c1)CCC2	inactive	–
CC(C)(C)c1ccc(O)c(O)c1	inactive	–
CN(Cc1cnc2nc(N)nc(N)c2n1)c1ccc(C(=O)N[C@@H](CCC(=O)O)C(=O)O)cc1	inactive	–
CCCCCCCCCCCC(=O)NCCCN(C)C	inactive	–
O=C1c2ccc(O)c(O)c2C(=O)c2c(O)ccc(O)c21	inactive	–
Cc1ccc(C(=O)c2ccccc2)cc1	inactive	–
Nc1ccc(O)c(C(=O)O)c1	inactive	–
CCCCc1oc2ccccc2c1C(=O)c1cc(I)c(OCCN(CC)CC)c(I)c1	–	128 µM (active)
CC[N+](CC)(CC)Cc1ccccc1	inactive	–
O=C1Cc2ccccc2N1c1c(Cl)cccc1Cl	inactive	–
CN(C)c1ccc(C(=C2C=CC(=[N+](C)C)C=C2)c2ccccc2)cc1	inactive	1.36 µM (active)
CCCCC(CC)C(=O)OCCOCCOCCOCCOC(=O)C(CC)CCCC (configuration not stated)	inactive	–
c1cnc2c(c1)ccc1cccnc12	inactive	–
CN(C)CCOC(c1ccccc1)c1ccccc1	inactive	–
Cc1cc(=O)oc2cc(O)ccc12	inactive	–
FC(OC(F)(F)C(F)(F)C(F)(F)F)C(F)(F)F (configuration not stated)	inactive	–

SMILES	outcome	AC50
COCN(COC)c1nc(N(COC)COC)nc(N(COC)COC)n1	inactive	–
CC=O	inactive	–
Cc1ccccc1C(OCCN(C)C)c1ccccc1 (configuration not stated)	inactive	–
CC(=O)Nc1ccc(O)cc1	inactive	–
CC(C)CCOCCC(C)C	inactive	–
CCc1ccccc1O	inactive	–
O=P(O)(O)CCC(F)(F)C(F)(F)C(F)(F)C(F)(F)C(F)(F)C(F)(F)F	inactive	–
Nc1ccn([C@@H]2O[C@H](CO)[C@@H](O)C2O)c(=O)n1 (some centres not stated)	inactive	–
O=C(CCCN1CCC(O)(c2ccc(Cl)cc2)CC1)c1ccc(F)cc1	inactive	–
O=S(=O)(c1ccc(OCc2ccccc2)cc1)c1ccccc1O	inactive	–
Cc1ccc(S(=O)(=O)O)cc1	inactive	–
Cc1cc(Cc2cc(C)cc(C(C)(C)C)c2O)c(O)c(C(C)(C)C)c1	–	153 µM (active)
Cc1ccc(N=Nc2c(O)ccc3ccccc23)c(C)c1	inactive	–
O=C1OC(=O)c2cc(-c3ccc4c(c3)C(=O)OC4=O)ccc21	inactive	–
O=C1c2ccccc2C(=O)c2c(O)c(O)cc(O)c21	inactive	–
CCC(=O)O	inactive	–

Target: Transcription factor Sp1 (Homo sapiens) (UniProt P08047)
Sequence (P08047 whole entry, looked up): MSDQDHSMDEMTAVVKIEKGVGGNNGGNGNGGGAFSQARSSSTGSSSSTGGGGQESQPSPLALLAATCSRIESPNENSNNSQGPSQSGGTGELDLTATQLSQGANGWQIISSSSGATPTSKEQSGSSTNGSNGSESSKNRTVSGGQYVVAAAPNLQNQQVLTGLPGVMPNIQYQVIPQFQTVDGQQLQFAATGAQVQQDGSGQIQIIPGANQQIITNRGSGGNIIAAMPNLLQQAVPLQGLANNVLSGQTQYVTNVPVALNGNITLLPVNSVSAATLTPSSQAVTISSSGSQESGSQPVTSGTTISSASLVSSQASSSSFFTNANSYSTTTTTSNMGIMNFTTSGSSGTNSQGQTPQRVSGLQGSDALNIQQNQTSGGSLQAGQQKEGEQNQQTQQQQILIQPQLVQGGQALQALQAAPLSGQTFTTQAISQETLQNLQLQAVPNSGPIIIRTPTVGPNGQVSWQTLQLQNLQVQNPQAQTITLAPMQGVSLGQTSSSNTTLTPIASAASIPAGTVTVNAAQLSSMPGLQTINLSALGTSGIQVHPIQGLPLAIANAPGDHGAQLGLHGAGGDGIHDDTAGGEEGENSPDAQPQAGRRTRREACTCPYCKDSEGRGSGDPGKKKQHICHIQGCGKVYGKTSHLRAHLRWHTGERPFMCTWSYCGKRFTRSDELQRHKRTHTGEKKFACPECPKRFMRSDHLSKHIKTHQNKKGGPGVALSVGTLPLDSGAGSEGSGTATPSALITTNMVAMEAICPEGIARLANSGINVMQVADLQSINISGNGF
Assay: ATG_Sp1_CIS: Attagene CIS-FACTORIAL HepG2 Assay for human Specificity Protein 1 (Sp1) (AID 2282961)
Conditions: HepG2 Sp1 cis-reporter transcription, actives raise or lower the signal
In short: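 Cells: HepG2, transiently transfected with cis-regulated multiplexed reporters. Exposure: 24 h. Detection: reporter transcripts amplified, fluorescently labeled, restriction-digested and sized by capillary electrophoresis. Analysis: bidirectional fit relative to DMSO.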

SMILES	outcome	AC50
c1ccc2c(c1)CCC2	inactive	–
CC(C)(C)c1ccc(O)c(O)c1	inactive	–
CN(Cc1cnc2nc(N)nc(N)c2n1)c1ccc(C(=O)N[C@@H](CCC(=O)O)C(=O)O)cc1	inactive	–
CCCCCCCCCCCC(=O)NCCCN(C)C	inactive	–
O=C1c2ccc(O)c(O)c2C(=O)c2c(O)ccc(O)c21	inactive	–
Cc1ccc(C(=O)c2ccccc2)cc1	inactive	–
Nc1ccc(O)c(C(=O)O)c1	inactive	–
CC[N+](CC)(CC)Cc1ccccc1	inactive	–
O=C1Cc2ccccc2N1c1c(Cl)cccc1Cl	inactive	–
CCCCC(CC)C(=O)OCCOCCOCCOCCOC(=O)C(CC)CCCC (configuration not stated)	inactive	–
c1cnc2c(c1)ccc1cccnc12	inactive	–
Cc1cc(=O)oc2cc(O)ccc12	inactive	–
FC(OC(F)(F)C(F)(F)C(F)(F)F)C(F)(F)F (configuration not stated)	inactive	–
COCN(COC)c1nc(N(COC)COC)nc(N(COC)COC)n1	inactive	–
CC=O	inactive	–
CCCCCCCCCCCCCCC	inactive	–
Cc1ccccc1C(OCCN(C)C)c1ccccc1 (configuration not stated)	inactive	–
CC(=O)Nc1ccc(O)cc1	inactive	–
CCc1ccccc1O	inactive	–
Nc1ccn([C@@H]2O[C@H](CO)[C@@H](O)C2O)c(=O)n1 (some centres not stated)	inactive	–
O=C(CCCN1CCC(O)(c2ccc(Cl)cc2)CC1)c1ccc(F)cc1	–	33.4 µM (active)
CC1=NN(c2ccccc2)C(=O)C1	inactive	–
O=S(=O)(c1ccc(OCc2ccccc2)cc1)c1ccccc1O	–	30.6 µM (active)
CC(C)C=O	inactive	–
Cc1ccc(S(=O)(=O)O)cc1	inactive	–
Cc1cc(Cc2cc(C)cc(C(C)(C)C)c2O)c(O)c(C(C)(C)C)c1	–	93.6 µM (active)
Cc1ccc(N=Nc2c(O)ccc3ccccc23)c(C)c1	inactive	–
O=C1OC(=O)c2cc(-c3ccc4c(c3)C(=O)OC4=O)ccc21	inactive	–
O=C1c2ccccc2C(=O)c2c(O)c(O)cc(O)c21	inactive	–
CCC(=O)O	inactive	–
